We go through seven molecules from PubChem BioAssay (Tox21).

Unmarked numbers belong to inactive results. Records with an inconclusive call do not appear. Activity calls are given as the source filed them. Unless noted, calls follow the shape of the dose curve; as a rule, active = well fitted curve in the direction sought with a large enough effect in the repeat runs; inconclusive = weak or mixed curves; inactive = no such curve, though single readings can be large; an effect the other way counts as inactive or inconclusive.

For assay [1], the target named is Nuclear receptor subfamily 1 group I member 3 (Homo sapiens) (UniProt Q14994). In words: qHTS assay to identify small molecule agonists of the constitutive androstane receptor (CAR) signaling pathway (AID 1224839). Also: nearly all actives have a fitted effect of over 15% in size. Also: potency is read from the fitted curve at half-maximal effect.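 As to activation: HepG2 cells stably carrying human CAR and a CYP2B6 luciferase reporter; series mostly up to about 92 µM.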 The gist of the method:
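HepG2-CYP2B6-hCAR cells, 2500/well, 4 h pre-incubation; compounds 15 conc.; PK11195 0.75 uM final; 24 h, 37 C/5% CO2; ONE-Glo luciferase read.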
(In general: In qHTS, concentration-response curves come from the screen itself.)

Assay [2] can be described thus: qHTS assay to identify small molecule antagonists of the estrogen related receptor signaling pathway with the pleiotropic PPARgamma coactivator (PGC) from Tox21 10K library - cell viability counter screen (AID 1224840; active = well fitted cell-killing curve with a large enough effect in the repeat runs, not every such curve was filed as active; also: nearly all actives have a fitted effect of over 40% in size). The method in brief: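 Multiplexed viability counter screen in the PGC/ERR cell line: cells treated with DMSO-dissolved compounds for 17.5 hours at 37 C, then viability measured as CellTiter-Fluor fluorescence.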

The nature of assay [3]: qHTS assay to identify small molecule agonists of the hypoxia (HIF-1) signaling pathway - cell viability counter screen (AID 1224844; calls by dose curve; also: nearly all actives have a fitted effect of over 50% in size). The method in brief:
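Cytotoxicity was measured in parallel with the HRE-driven beta-lactamase readout: after 17 hrs of compound exposure at 37C, HRE-bla ME-180 cells received CellTiter-Glo and luminescence was recorded 30 min later.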

The nature of assay [4]: qHTS assay to identify small molecule agonists of H2AX (AID 1224845; active = well fitted activation curve with a large enough effect in the signal ratio in the repeat runs, not every such curve was filed as active; the % refers to the signal ratio). The method in brief:
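Wild-type CHO-K1 cells plated overnight, then exposed 3 hr at 37C to compounds at 15 concentrations (0.76% DMSO). Lysed, then HTRF anti-pH2AX(S139)-cryptate/anti-H2AX-d2 detection after 24 hr at room temperature; emissions 665 and 620 nm.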

Assay [5] is described as follows: qHTS assay to identify small molecule agonists of the hypoxia (HIF-1) signaling pathway (AID 1224846; active = well fitted activation curve with a large enough effect in the signal ratio in the repeat runs, not every such curve was filed as active; the % refers to the signal ratio). The gist of the method:
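Compounds from the Tox21 10K library, dissolved in DMSO, are tested for induction of a hypoxia response element–controlled beta-lactamase reporter in ME-180 cells. Exposure lasts 17 hrs at 37C after a 5 hr settling period, followed by CCF4-AM FRET substrate.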

Assay [6] can be described thus: qHTS assay to identify small molecule agonists of H2AX - cell viability counter screen (AID 1224847; calls by dose curve; also: top concentration of the series differs between compounds; nearly all actives have a fitted effect of over 30% in size). The method in brief:
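Cells plated first: CHO-K1, 1000 per well in 10% FBS medium, incubated overnight at 37C. Then 15-point compound titration added (final DMSO 0.76%) for 3 hr. Finally CellTiter-Glo added and luminescence read.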

Assay [7] is described as follows: qHTS RealTime-Glo MT Cell Viability Assay in HepG2 cells - 24 hour (AID 1224867). Also: nearly all actives have a fitted effect of over 50% in size. The method in brief:
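HepG2 cells (600/well) were dispensed with RealTime-Glo reagents, incubated 5 h at 37 °C, then treated with compounds in DMSO for up to 40 h. Nonlytic NanoLuc luminescence reflecting viable cells was read at each stated time point.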

Assay [8] is described as follows: qHTS RealTime-Glo MT Cell Viability Assay in HEK293 cells - 32 hour (AID 1224868). Also: top concentration of the series differs between compounds; nearly all actives have a fitted effect of over 50% in size. The gist of the method: (§1)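 HEK293 cells seeded with NanoLuc/prosubstrate reagent, rested 5 h at 37 C, then dosed and kept at 37 C up to 40 h. Nonlytic real-time luminescence from viable cells read at 0, 8, 16, 24, 32 and 40 h.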
Assay [9] is described as follows: A CellTox Green Cytotoxicity Assay to monitor cytotoxicity in HEK293 cells - 0 hour (AID 1224869). Also: nearly all actives have a fitted effect of over 50% in size. Also: potency is read from the fitted curve at half-maximal effect. The gist of the method: (§2)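 Cells (HEK293, 600/well) and dye reagent are dispensed together. After 5 h at 37 C, 23 nL compound is pinned in. Plates stay at 37 C for 40 h with fluorescence read at 0h, 8h, 16h, 24h, 32h and 40h.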
The nature of assay [10]: A CellTox Green Cytotoxicity Assay to monitor cytotoxicity in HEK293 cells - 40 hour (AID 1224871). Also: nearly all actives have a fitted effect of over 45% in size. Also: potency is read from the fitted curve at half-maximal effect. The method in brief:
as §2

A short description of assay [11]: qHTS RealTime-Glo MT Cell Viability Assay in HEK293 cells - 16 hour (AID 1224872). The method in brief:
as §1

Assay [12] can be described thus: qHTS RealTime-Glo MT Cell Viability Assay in HepG2 cells - 8 hour (AID 1224873). Also: nearly all actives have a fitted effect of over 55% in size. The method in brief: (§3)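 HepG2 cells mixed with RealTime-Glo MT reagents (NanoLuc plus cell-permeant prosubstrate) were seeded at 600 cells/well, incubated 5 h at 37 C/5% CO2, then pinned with compounds in DMSO; nonlytic luminescence tracked viability during 40 h treatment.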
A short description of assay [13]: qHTS RealTime-Glo MT Cell Viability Assay in HEK293 cells - 40 hour (AID 1224874). Also: nearly all actives have a fitted effect of over 50% in size. The settings on record: RealTime-Glo luminescence; max response: stronger effect = lower value. The method in brief: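 Real-time viability in HEK293: signal arises when living cells convert a prosubstrate for NanoLuc in the medium, so luminescence tracks viable cell number. Compound (23 nL, DMSO) added 5 h post-seeding; kinetic reads at 0–40 h, 37 C.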

Assay [14] can be described thus: A CellTox Green Cytotoxicity Assay to monitor cytotoxicity in HEK293 cells - 24 hour (AID 1224875). Also: series mostly up to about 77 µM; nearly all actives have a fitted effect of over 45% in size. The method in brief:
as §2

Assay [15] is described as follows: qHTS assay to identify small molecule antagonists of the estrogen related receptor signaling pathway with the pleiotropic PPARgamma coactivator (PGC) from Tox21 10K library (AID 1224841; call rule not given here). The gist of the method: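 Steps: plate 2,000 PGC/ERR cells per well; incubate 6 h at 37 C with 5% CO2; transfer compounds from DMSO stocks by pin tool; incubate 18 h at 37 C; add One-Glo; measure luminescence 30 min later.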

A short description of assay [16]: qHTS assay to identify small molecule agonists of the estrogen related receptor signaling pathway with the pleiotropic PPARgamma coactivator (PGC) from Tox21 10K library (AID 1224842). Also: nearly all actives have a fitted effect of over 15% in size. The method in brief: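 PGC/ERR reporter cells (NTP line) were seeded 2,000 per well, rested 6 h at 37 C/5% CO2, then pin-dosed with compounds in DMSO for 18 h at 37 C; luciferase read by One-Glo luminescence after 30 min at room temperature.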

For assay [17], the target named is Thyrotropin receptor (Homo sapiens) (UniProt P16473). Put plainly: qHTS assay to identify small molecule agonists of the thyroid stimulating hormone receptor (TSHR) signaling pathway (AID 1224843; calls by dose curve; also: nearly all actives have a fitted effect of over 45% in size). The method in brief:
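Compounds are titrated over 15 concentrations, in triplicate, onto TSHR-HEK293 cells seeded at 800/well. Plates sit 30 min at room temperature before cAMP-d2 and anti-cAMP cryptate are added; signal is read after a further hour.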

Assay [18] in a line: qHTS assay to identify small molecule antagonists of the estrogen related receptor (ERR) signaling pathway from Tox21 library (AID 1224848). Also: nearly all actives have a fitted effect of over 50% in size. Also: potency is read from the fitted curve at half-maximal effect. The gist of the method:
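First, 2,000 ERR cells per well were plated and held 6 h at 37 C/5% CO2. Next, compounds in DMSO were pinned in and left 18 h at 37 C. Finally, ONE-Glo was added and luminescence read after 30 min at room temperature.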

Assay [19] is described as follows: qHTS assay to identify small molecule agonists of the estrogen related receptor (ERR) signaling pathway from Tox21 library (AID 1224849; calls by dose curve; also: nearly all actives have a fitted effect of over 15% in size). The method in brief: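 Cells carrying the ERR reporter were plated and allowed to settle for 6 h, exposed to library compounds for 18 h at 37 C, then lysed with ONE-Glo and luminescence measured.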
The nature of assay [20]: qHTS RealTime-Glo MT Cell Viability Assay in HepG2 cells - 40 hour (AID 1224870). Also: nearly all actives have a fitted effect of over 50% in size. The method in brief:
as §3
% is scaled to controls: 0 for no effect and ±100 for the full control effect.

Sequence of Thyrotropin receptor (Homo sapiens) (P16473 whole entry, looked up): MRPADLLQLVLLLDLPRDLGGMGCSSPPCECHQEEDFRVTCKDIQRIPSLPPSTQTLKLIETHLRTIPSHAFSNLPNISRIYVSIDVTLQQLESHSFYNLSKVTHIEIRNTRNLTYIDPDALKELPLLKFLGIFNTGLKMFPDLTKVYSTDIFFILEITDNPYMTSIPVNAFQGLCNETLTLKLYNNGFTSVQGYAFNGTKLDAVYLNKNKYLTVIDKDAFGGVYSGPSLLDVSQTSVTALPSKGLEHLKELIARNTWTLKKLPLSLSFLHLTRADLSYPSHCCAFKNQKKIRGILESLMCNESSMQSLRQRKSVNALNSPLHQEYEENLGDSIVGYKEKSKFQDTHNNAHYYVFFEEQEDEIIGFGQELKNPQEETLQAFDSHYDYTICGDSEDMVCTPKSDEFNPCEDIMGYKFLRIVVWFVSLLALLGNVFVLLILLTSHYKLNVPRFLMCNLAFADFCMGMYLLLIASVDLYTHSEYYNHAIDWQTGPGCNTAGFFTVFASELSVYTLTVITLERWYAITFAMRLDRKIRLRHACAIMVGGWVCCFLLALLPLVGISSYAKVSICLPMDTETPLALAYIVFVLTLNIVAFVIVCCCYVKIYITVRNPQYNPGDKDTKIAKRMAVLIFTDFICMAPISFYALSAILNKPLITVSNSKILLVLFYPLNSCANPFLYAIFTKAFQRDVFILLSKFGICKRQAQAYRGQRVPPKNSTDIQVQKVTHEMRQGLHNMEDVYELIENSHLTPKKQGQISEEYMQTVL
Sequence of Nuclear receptor subfamily 1 group I member 3 (Homo sapiens) (Q14994 whole entry, looked up): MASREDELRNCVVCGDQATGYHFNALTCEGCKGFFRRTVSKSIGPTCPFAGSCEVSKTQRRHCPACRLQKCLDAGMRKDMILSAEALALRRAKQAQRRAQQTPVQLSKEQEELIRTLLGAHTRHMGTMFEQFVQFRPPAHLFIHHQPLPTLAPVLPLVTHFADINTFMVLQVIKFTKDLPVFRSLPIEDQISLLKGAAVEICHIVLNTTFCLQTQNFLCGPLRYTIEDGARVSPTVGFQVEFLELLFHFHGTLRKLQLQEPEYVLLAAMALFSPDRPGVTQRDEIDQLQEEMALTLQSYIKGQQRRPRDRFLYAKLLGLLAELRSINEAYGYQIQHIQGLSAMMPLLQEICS

For `FC(F)(F)/C(=N\OCC1OCCO1)c1ccc(Cl)cc1`, the Potency entry in assay [1], in assay [6], in assay [8], in [9], in assay [10] and in assay [11] was “inactive” each time. Moreover, the Potency result in assay [14] was “inactive”. Moreover, the outcome in [2], in [3], in assay [4], in [5], in assay [7] and in assay [12] was inactive. Also, in assay [13], the max response was 3.42%.

As for `Cc1cccc(NC(=S)N(C)C)c1`, the Potency result in assay [1], in assay [15], in assay [8], in assay [9], in assay [10] and in assay [11] was “inactive” in each case. Also, the Potency result in [14] is “inactive”. The molecule was called inactive in assay [2], in assay [16], in assay [17], in [3], in assay [4] and in assay [5]. Further, the molecule was classed as inactive in assay [19], in assay [7], in assay [20] and in [12]. For the same molecule, the Potency in [18] was 48.6 µM (active).

Consider `O=C(/C=C/c1ccccc1)NCCO`, for which the Potency result in assay [1], in assay [6], in [8] and in assay [11] was “inactive” in each case. Besides, the molecule was classed as inactive in assay [2], in assay [17], in assay [3], in [4], in assay [5] and in assay [7]. For the same molecule, the outcome in [20] and in assay [12] was inactive. For the same molecule, the Potency in assay [9] is 9.52 µM (active); in assay [10], 7.56 µM (active). For the same molecule, in assay [13], the max response was -3.72%.

For the molecule `CC(=O)c1ccc(OCC(=O)N2CCCCC2)cc1`, the Potency in assay [1] was 18.8 µM (active). The result in assay [2], in assay [16], in assay [17], in assay [4], in assay [5] and in [7] was inactive. For the same molecule, the call in assay [12] was inactive. The Potency entry in assay [6], in assay [18], in assay [8], in assay [9], in assay [10] and in [11] was “inactive” in each case. Besides, the Potency result in [14] is “inactive”. Besides, in assay [13], the max response was 1.3%.

Regarding `C/C=C(\C)C(=O)OCC/C=C\CC`, the Potency result in [1], in [8], in [9], in assay [10], in assay [11] and in assay [14] was “inactive” each time. Also, the outcome in assay [2], in assay [17], in [3], in assay [4], in assay [5] and in assay [7] was inactive. For the same molecule, the result in assay [20] and in [12] was inactive. Moreover, the max response in assay [13] is 2.25%.

With `O=C1c2ccccc2-c2ccccc21`, the Potency entry in [1], in [15], in assay [6], in [18], in assay [8] and in [9] was “inactive” in each case. Moreover, the Potency entry in assay [10] and in assay [11] was “inactive” in each case. The result in [2], in assay [16], in assay [17], in [3], in assay [4] and in assay [19] was inactive. The call in [7], in assay [20] and in [12] was inactive. For the same molecule, in [13], the max response is 1.19%.

On to `C[C@@H]1C[C@H]2[C@@H]3C[C@H](F)C4=CC(=O)C=C[C@]4(C)[C@@]3(F)[C@@H](O)C[C@]2(C)[C@@]1(O)C(=O)CO`, for which the Potency result in [1], in assay [6], in [18], in assay [8], in assay [9] and in [10] was “inactive” in each case. Besides, the Potency result in assay [11] and in assay [14] was “inactive” in each case. The outcome in assay [2], in assay [16], in assay [17], in assay [3], in assay [4] and in assay [5] was inactive. The call in [19], in [7], in assay [20] and in [12] was inactive. Also, the max response in assay [13] was -1.4%.
